Laboratory results as given in the supplement of paper PMC11732987, “Enantioselective OTUD7B fragment discovery through chemoproteomics screening and high-throughput optimisation” (Communications Chemistry, 2025).
Values without a mark were called inactive.

Target: COPS5 (UniProt Q92905)
Assay: log2 ratio of Biotin-Ahx-Ub-VS probe labelling (fragment/DMSO); higher = less target engagement (more negative = stronger competition), active = hit call of the paper (q ≤ 0.05, log2 ratio ≤ -1)
Settings: compound concentration: 200 uM; treatment time: 3 h
Protocol: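 Competitive ABPP in HEK293T cell lysate. Lysates were treated with each chloroacetamide fragment at 200 µM for 3 h, then with Biotin-Ahx-Ub-VS (0.5 µM, 1 h), NeutrAvidin-enriched and analysed by diaPASEF LC-MS/MS. Protein LFQ was median-normalised; average log2 ratio is fragment/DMSO from an unpaired t-test (n=3 treated, n=44 DMSO). Hits: q ≤ 0.05, log2 ratio ≤ -1, unique peptides ≥ 2.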

Chain of COPS5 (Q92905 whole entry, looked up, the tested form may be a part): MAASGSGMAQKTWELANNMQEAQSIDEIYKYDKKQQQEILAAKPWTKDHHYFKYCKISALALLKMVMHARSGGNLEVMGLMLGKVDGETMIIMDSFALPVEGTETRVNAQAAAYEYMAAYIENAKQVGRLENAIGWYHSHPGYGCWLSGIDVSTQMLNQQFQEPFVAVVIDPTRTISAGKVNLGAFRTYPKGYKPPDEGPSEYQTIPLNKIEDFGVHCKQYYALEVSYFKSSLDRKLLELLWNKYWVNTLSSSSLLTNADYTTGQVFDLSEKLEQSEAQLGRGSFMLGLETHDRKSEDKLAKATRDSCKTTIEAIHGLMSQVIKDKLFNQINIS

| Structure (SMILES) | log2 ratio of Biotin-Ahx-Ub-VS probe labelling |
| --- | --- |
| CCC(NC(=O)CCl)c1ccc(Cl)cc1 (stereo not given) | 0.193 |
| O=C(CCl)NC(Cn1ccccc1=O)c1ccccc1 (stereo not given) | 0.168 |
| CS(=O)(=O)N1CCCN(C(=O)CCl)CC1 | 0.193 |
| Cl.O=C(CCl)N1CCn2cncc2C1 | -0.298 |
| O=C(CCl)N1CCC[C@@H]1c1ccon1 | -0.115 |
| Cc1cccn2cc(CCNC(=O)CCl)nc12.Cl | -0.284 |
| CCN1C(=O)C2CN(C(=O)CCl)CCN2C1=O (stereo not given) | -0.0909 |
| Cc1cccc(N(CCC#N)C(=O)CCl)c1C | -0.0126 |
| O=C(CCl)N1CCC(c2ccn[nH]2)C1 (stereo not given) | 0.121 |
| O=C(CCl)Nc1cccc(NC(=O)c2ccccc2)c1 | -0.238 |
| CNC(=O)Cn1cc(NC(=O)CCl)cn1 | 0.0739 |
| O=C(CCl)N1CC=C(c2c[nH]c3ccccc23)CC1 | -0.0638 |
| O=C(CCl)N(C1CCCC1)C1CCS(=O)(=O)C1 (stereo not given) | -0.0682 |
| O=C(CCl)N1CCC(c2nc3ccccc3o2)CC1 | -0.0083 |
| Cl.O=C(CCl)N1CCC(n2nc3ccccc3n2)CC1 | -0.532 |
| COCC1C=CCCN1C(=O)CCl (stereo not given) | -0.00365 |
| Cc1noc(N2CCN(C(=O)CCl)CC2)n1.Cl | -0.17 |
| O=C(CCl)N1CCc2nc[nH]c2C1c1ccc(Cl)cc1 (stereo not given) | -0.139 |
| CCN(C(=O)CCl)C1CCS(=O)(=O)C1 (stereo not given) | -0.0629 |
| CN(C)S(=O)(=O)c1ccccc1CNC(=O)CCl | 0.197 |

| Structure (SMILES) | log2 ratio of Biotin-Ahx-Ub-VS probe labelling |
| --- | --- |
| CN(CCc1ncc(Br)cn1)C(=O)CCl.Cl | 0.2 |
| O=C(CCl)NCCC1=CCCCC1 | 0.0168 |
| Cl.O=C(CCl)N1CCc2ncncc2C1 | -0.0201 |
| CS(=O)(=O)c1ccc(NC(=O)CCl)cc1 | 0.0438 |
| COc1ccccc1C(C)NC(=O)CCl (stereo not given) | 0.247 |
| C[C@@H](NC(=O)CCl)c1cccc(C#N)c1 | -0.193 |
| O=C(CCl)N1CCC2(CCC(O)CC2)CC1 | 0.318 |
| CN1c2ccccc2C(NC(=O)CCl)CS1(=O)=O (stereo not given) | 0.318 |
| Cc1cc(C(=O)NC2CCN(C(=O)CCl)CC2)no1 | 0.0469 |
| CC1CCc2onc(CNC(=O)CCl)c2C1 (stereo not given) | 0.0922 |
| O=C(CCl)N1CCc2ccccc2C(O)C1 (stereo not given) | 0.0553 |
| COc1ccc(C2CCCN2C(=O)CCl)c(OC)c1 (stereo not given) | -0.524 |
| Cc1ccc(CN(CCO)C(=O)CCl)cc1 | -0.141 |
| Cl.O=C(CCl)N1CC(c2ccc(Br)cn2)C1 | -0.0867 |
| O=C(CCl)Nc1cccc(C(=O)N2CCSCC2)c1 | -0.111 |
| Cl.Cn1ncc2c1CC(NC(=O)CCl)CC2 (stereo not given) | -0.0206 |
| O=C(CCl)N1c2ccccc2NC(=O)C12CCCC2 | 0.325 |
| CS(=O)(=O)c1ccc(CNC(=O)CCl)cc1 | 0.0587 |
| CC(NC(=O)CCl)c1noc(Cc2ccccc2)n1 (stereo not given) | 0.201 |
| Cl.O=C(CCl)NC1(c2ncccn2)CCC1 | 0.0888 |
